# Reference: the supplement of paper PMC12636033
# ± gives the standard deviation of the averaged measurements. The full ranking holds about 33,000 sequences; the median of “E-score (rank enrichment, -0.5 to 0.5)” is about -0.0068, and the highest 2% start at about 0.24. The sample holds the highest values, similar sequences and a random draw of the others, so the mix is not that of the screen.
# System: muMax20 (Max(13-93) K31hArg/K57hArg, M65Nle)
# Test: PBM 8-mer E-score (E-score (rank enrichment, -0.5 to 0.5)); higher = stronger preferential binding
# Procedure: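 Protein binding microarray (universal PBM chip covering all 10-mers in fixed probe flanks) with chemically synthesized human Max(13-93) bHLH-LZ analogs (not full-length Max) bearing noncanonical residues (hArg, Tha, Aib, Nle at 65) and aromatic Cys staples. Read-out per 8-mer (and its reverse complement): E-score (rank-based enrichment, -0.5 to 0.5) and Z-score of median probe intensity.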
row,Sequence,PBM 8-mer E-score
1,CCTTTACA,0.173 ± 0.094
2,CAACAAAA,0.0937 ± 0.037
3,AGAGTTCA,-0.124 ± 0.038
4,TCATGAGA,0.111 ± 0.0016
5,GTGATGTA,0.2775 ± 0.00062
6,GAATAATA,0.165 ± 0.01
7,GTGTATAA,0.1625 ± 0.0011
8,ATTTCAAG,0.104 ± 0.023
9,GATGTTGA,-0.00209 ± 0.012
10,GCGGATAA,-0.0466 ± 0.033
11,GGGTCAAC,-0.0771 ± 0.079
12,CCTAAGAA,0.099 ± 0.038
13,AGACTAAT,-0.0591 ± 0.045
14,GAAGGGCA,0.156 ± 0.0064
15,ATGCGGGG,-0.0713 ± 0.071
16,CCGATGGA,-0.246 ± 0.043
17,TAAACACA,0.218 ± 0.043
18,ACAGGCCT,-0.0825 ± 0.039
19,CCCCCGAC,-0.232 ± 0.054
20,AATAGAAC,0.0563 ± 0.077
21,AACCCCAA,0.259 ± 0.015
22,CTAATAAA,0.163 ± 0.024

row,Sequence,PBM 8-mer E-score
1,AACAATAA,0.247 ± 0.0054
2,GACTCCGA,-0.155 ± 0.046
3,AATAGGTA,0.251 ± 0.073
4,AGCGCTCC,-0.263 ± 0.015
5,GACGCGGC,-0.105 ± 0.025
6,ACACGTGG,0.446 ± 0.062
7,ATGATTGA,0.127 ± 0.063
8,CACGAGCA,-0.159 ± 0.013
9,CTTACTAC,0.197 ± 0.1
10,CAAAGCTG,0.0952 ± 0.083
11,AGATTATG,0.00982 ± 0.022
12,TCTAGCCA,-0.0192 ± 0.021
13,CATAATTC,-0.00772 ± 0.086
14,ACTATTAA,0.149 ± 0.011
15,AATAAAAA,0.266 ± 0.015
16,TACAAATA,0.313 ± 0.007
17,TCTTATAA,0.115 ± 0.051
18,CTCCGGAG,-0.227 ± 0.079
19,ATTATTAG,0.247 ± 0.061
20,ATTAGTAA,0.246 ± 0.00033
21,GACAATAC,0.21 ± 0.021
22,AAGATAAT,0.239 ± 0.051

row,Sequence,PBM 8-mer E-score
1,ACTGGACT,-0.0734 ± 0.014
2,AACAATTG,0.131 ± 0.0086
3,CTAGATTA,0.104 ± 0.021
4,CTTTCAAA,0.267 ± 0.044
5,GACTTCTA,-0.149 ± 0.025
6,AGCAAATG,0.0747 ± 0.051
7,CTACATAA,0.0871 ± 0.052
8,ACGTGATC,0.286 ± 0.1
9,CATTAGTA,0.0251 ± 0.027
10,ATTTACCC,0.0541 ± 0.029
11,AGAACTAC,0.126 ± 0.015
12,CGAGATCC,-0.163 ± 0.13
13,CATTGATC,0.196 ± 0.028
14,GACGGATA,-0.139 ± 0.049
15,GTCTATAA,0.181 ± 0.04
16,ATTAACAG,0.0428 ± 0.24
17,ATACACAC,0.208 ± 0.053
18,AATGACTC,0.152 ± 0.015
19,GCACGTGA,0.392 ± 0.1
20,CCTTCGAC,-0.147 ± 0.0063
21,GTATAAGA,0.138 ± 0.044
22,CATGTGTC,0.117 ± 0.14

row,Sequence,PBM 8-mer E-score
1,AACGTGAG,0.0485 ± 0.088
2,AGTGTGTC,-0.0164 ± 0.029
3,AGAAAAAA,0.231 ± 0.056
4,ACCGATCC,-0.277 ± 0.0028
5,GGGGCGAC,-0.0761 ± 0.044
6,TATATATA,0.228 ± 0.091
7,GGGCGGAC,-0.19 ± 0.067
8,ATATACGA,0.247 ± 0.017
9,TTATTGAA,0.3 ± 0.045
10,ATGATAGC,0.2152 ± 0.0016
11,CTCCGAGC,-0.0246 ± 0.032
12,GCTTTTAA,0.00199 ± 0.15
13,AACGTGTC,0.145 ± 0.043
14,AATAATGA,0.269 ± 0.062
15,AAGTATAC,0.259 ± 0.043
16,AATTTTCG,0.0133 ± 0.1
17,AACCACGA,0.141 ± 0.09
18,CAGTATGA,0.138 ± 0.084
19,ATTCTAGC,-0.0188 ± 0.08
20,CTACGATA,0.082 ± 0.02
